# MRP1 act: activates MRP-1 | 0.61% of 140,000 active | viability increase, % at 10 µM | H69AR cells + doxorubicin, viability rescue, CellTiter-Glo;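 active = viability gain under doxorubicin at or above a set limit, the compound median plus 3 SD, cut at about 4.7% in these data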;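 note: MRP-1 overexpressing cells given doxorubicin 25 µM after compound pretreatment; 18-22 h compound pretreatment then 72 h with doxorubicin before readout; 0% = doxorubicin-only wells and 100% = vehicle-treated cells without doxorubicin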
# MRP reversal: MRP-mediated drug resistance reversal | H69AR cells + 2 uM doxorubicin, CellTiter-Glo, 72 h | differential viability (reversal), % at 10 µM | 0.04% of 85,000 active | AID 602;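 active = viability drop by adding the cancer drug above about 55%, with treated viability meeting a 40% cutoff, limit read from the data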;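 note: viability without doxorubicin minus viability with 2 µM doxorubicin for each compound; larger differential means the compound sensitizes cells more to doxorubicin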
# sEH inh: soluble epoxide hydrolase (human) inhibition. recombinant human sEH enzymatic activity assay. inhibition, % at 2 µM. 0.34% of 91,000 active. AID 707; in the data active = inhibition above about 80%
# Target sequence (P34913 whole entry, looked up): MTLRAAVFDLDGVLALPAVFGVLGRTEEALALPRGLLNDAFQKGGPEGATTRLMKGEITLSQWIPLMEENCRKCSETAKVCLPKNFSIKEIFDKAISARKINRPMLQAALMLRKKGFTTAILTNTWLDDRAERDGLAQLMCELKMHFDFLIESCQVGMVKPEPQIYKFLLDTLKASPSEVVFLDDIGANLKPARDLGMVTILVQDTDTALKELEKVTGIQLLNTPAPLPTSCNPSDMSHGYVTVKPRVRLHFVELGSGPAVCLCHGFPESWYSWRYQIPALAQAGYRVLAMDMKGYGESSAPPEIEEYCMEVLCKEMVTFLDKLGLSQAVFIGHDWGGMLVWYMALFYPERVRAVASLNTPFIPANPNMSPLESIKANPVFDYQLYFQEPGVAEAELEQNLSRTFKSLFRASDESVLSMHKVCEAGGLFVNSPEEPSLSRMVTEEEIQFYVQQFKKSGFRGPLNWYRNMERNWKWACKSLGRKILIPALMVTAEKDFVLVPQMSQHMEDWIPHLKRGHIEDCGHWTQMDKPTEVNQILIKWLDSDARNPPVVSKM
# sEH activator: soluble epoxide hydrolase (human) activation; AID 717; purified human sEH enzymatic activity, activator screen; activation, % at 2 µM; 0.04% of 91,000 active; P34913; in the data active = activation above about 37%
# * hit, by the source's call; · = no result given. An excerpt weighted towards active compounds, which were near 0.76% of everything screened.
SMILES,MRP1 act,MRP reversal,sEH inh,sEH activator
COc1cc(C)c(/C=C(\C#N)C(=O)Nc2cccc(C)c2)cc1C(C)C,0.8,·,·,·
COc1ccc(OC)c(NC(=O)C(=O)N/N=C/c2ccccc2[N+](=O)[O-])c1,-2.9,·,19.1,-15.7
O=C(CSc1ccccc1)Nc1nnc(COc2ccc(Cl)cc2)s1,7.1*,·,·,·
CC(=O)N1CCN=C1SCc1cccc(C(F)(F)F)c1,3.7,1.5,3.3,-3.7
COc1cc(NS(=O)(=O)c2ccc(C)cc2)ccc1-n1cnnn1,6.3*,-7.7,-4.7,6.2
CCCOc1ccc(CSc2ncn[nH]2)cc1,7.4*,14.5,-12.2,15.9
CCCCCn1c(CN2CCCCC2C)nc2c1c(=O)n(C)c(=O)n2C (stereo unspecified),6.0*,-2.4,-1.0,2.9
Brc1ccc(CSc2ncn[nH]2)cc1,4.9*,-2.8,9.9,-9.3
O=C(CSc1ncn[nH]1)NC12CC3CC(CC(C3)C1)C2,5.1*,4.5,6.8,-5.5
O=C(c1ccco1)N1CCN=C1SCc1ccc(F)cc1,6.0*,22.9,·,·
COC(=O)c1ccc(-n2c(C)nc(=O)c(-c3ccccc3)c2C)cc1,3.8,12.1,16.8,-13.8
CCOCCCNC(=O)C1CCC(CNS(=O)(=O)c2cccc3nsnc23)CC1 (stereo unspecified),-3.1,-6.1,·,·
CCOC(=O)c1c(-c2ccc(C)o2)csc1NC(=O)CN1CCOCC1,-1.4,9.8,4.3,-5.2
O=C(Nc1ccc(C(=O)OC[C@@H]2CCCN3CCCC[C@H]23)cc1)c1cccc(Br)c1,-1.9,·,·,·
COc1cc(C2C(N3C(=O)c4ccccc4C3=O)C(=O)N2c2cccc(C)c2)cc(OC)c1OC (stereo unspecified),-2.4,·,·,·
CCOC(=O)CSc1nc2ccccc2c(=O)n1CC1CCC(C(=O)NCc2ccco2)CC1 (stereo unspecified),-1.9,-0.5,82.4*,-82.5
CCCNC(=O)c1ccc(-c2nc3ccccc3s2)s1,-2.1,-17.3,-0.5,2.9
O=C(Nc1ccccc1Cl)C1CCN(Cc2cnn(-c3ccccc3)c2-n2cccc2)CC1,-3.9,-4.1,24.0,-23.9
O=C(NC1CCCCCC1)C1CCCN(S(=O)(=O)c2cnc[nH]2)C1 (stereo unspecified),0.5,3.8,·,·
Cc1cccc(OCCNC(=O)c2ccc(Oc3ccc(C(F)(F)F)cc3[N+](=O)[O-])cc2)c1,8.2*,·,11.3,-9.0
O=C(NCC1CCCO1)c1sc2cc(Cl)ccc2c1Cl (stereo unspecified),1.3,·,·,·
O=C(Nc1ccc(Cc2ccncc2)cc1)C1CCC(N2C(=O)C3C4C=CC(C5CC45)C3C2=O)CC1 (stereo unspecified),-2.3,-9.0,86.5*,-86.6
N#Cc1nc(COc2ccc(Br)cc2)oc1N1CCCCCC1,6.5*,8.4,2.7,-3.9
Cc1ccc(CC2SC(=Nc3ccccc3)N(c3ccccc3)C2=O)cc1 (stereo unspecified),5.7*,·,·,·
COc1ccc(-n2c(C)nc(=O)c(-c3ccccc3)c2C)cc1,8.2*,3.8,6.5,-3.6
SMILES,MRP1 act,MRP reversal,sEH inh,sEH activator
O=C(Nc1ccc2c(c1)OCCO2)C1CCC1,-2.5,-4.0,2.7,-0.6
CCC1(C)Cc2c(sc3nnn(Cc4ccccc4Cl)c(=O)c23)CO1 (stereo unspecified),8.0*,·,-0.3,2.3
Nn1c(SCC(=O)Nc2ccccc2F)nc2ccccc2c1=O,8.8*,10.6,0.8,2.0
Cc1cc(C)n2nc(C(=O)Nc3nnc(C4CC4)s3)nc2n1,5.2*,7.6,-2.8,6.5
O=C(CSc1ncn[nH]1)Nc1nnc(-c2ccccc2)s1,7.2*,0.4,·,·
CCOC(=O)c1c(-c2ccc(C)o2)csc1NC(=O)CSc1ncn[nH]1,6.8*,3.1,-15.2,14.6
Cc1ccc(-c2nnn(CC(=O)N(c3ccccc3)C(C(=O)NCC3CCCO3)c3ccc(Cl)cc3)n2)cc1 (stereo unspecified),1.0,·,-10.4,12.9
CCC(Sc1nc2ccccc2[nH]1)C(=O)Nc1cc(C)on1 (stereo unspecified),-3.1,-17.9,·,·
COc1ccccc1-n1c(SCC(=O)c2ccc(O)cc2O)nc2cc([N+](=O)[O-])ccc21,-2.9,·,·,·
O=C(O)/C=C/c1ccc2c(-c3ccccc3)onc2c1,-3.2,·,·,·
CC(=O)NCCC(=O)Nc1ccc(C)c(F)c1,-1.0,-1.6,6.9,-6.7
CCc1nnc(NC(=O)c2ccc(COc3ccc(C)cc3)o2)s1,6.2*,5.2,-8.0,9.4
CCc1nnc(NC(=O)C2COc3ccccc3O2)s1 (stereo unspecified),5.1*,15.7,2.0,0.7
O=C(NCc1ccc2c(c1)OCO2)C1CCN(Cc2cnn(-c3ccccc3)c2-n2cccc2)CC1,-3.6,3.8,84.1*,-84.4
COc1cc(/C=C(\C#N)c2ccccn2)ccc1OCC(=O)Nc1cccc(C(F)(F)F)c1,-4.8,·,·,·
COc1ccc(NC(=O)C(=O)N/N=C/c2cc(C)n(-c3cccc(Cl)c3Cl)c2C)c(OC)c1,5.3*,·,2.6,-3.4
Cc1ccc(C(=O)n2c(-c3ccccc3)cnc2SCC(=O)Nc2ccc(C)cc2C)cc1,-1.4,·,·,·
Cc1c(OCC(=O)OC(C)(C)C)ccc2c3c(c(=O)oc12)CCC3,5.1*,-9.7,1.8,-2.9
COC(=O)c1c(NC(=O)CN2CCC3(O)CCCCC3C2c2ccc(OC)cc2OC)sc(C)c1C (stereo unspecified),-1.9,·,·,·
CC(C)(C)SCCNC(=O)c1ccc(Cl)c([N+](=O)[O-])c1,-2.9,·,·,·
COc1ccc(-c2c(C)[nH]n3c(=O)c(Cc4ccccc4)c(C)nc23)cc1,-2.4,·,·,·
CCC1(C)Cc2c(sc3nnn(CC(=O)Nc4ccccc4)c(=O)c23)CO1 (stereo unspecified),5.0*,·,8.9,-6.5
Cc1cccc(NC(=O)CCC(=O)N/N=C/c2ccncc2)c1,-0.5,·,·,·
COC(=O)c1ccccc1N1C(=O)[C@@H]2C(c3ccc(F)cc3)=NO[C@@H]2C1=O,-1.3,0.7,-6.8,5.5
COC(=O)C(CC(C)C)NC(=O)CSc1nc(-c2ccccc2)c(C#N)c(=O)[nH]1 (stereo unspecified),10.8*,-12.5,-2.6,2.4
SMILES,MRP1 act,MRP reversal,sEH inh,sEH activator
Oc1ccc(-c2nc3c4c(ncn3n2)-c2ccccc2CC42CCCC2)cc1,-4.0,·,·,·
Cc1nc(NC(=S)NC(=O)c2cccs2)sc1C(=O)N(C)C,7.2*,·,-3.2,5.1
Cc1ccc(-c2csc(NC(=O)C3=NN(c4ccccc4)C(=O)CC3)n2)cc1,1.3,·,·,·
CCNc1nc(NCC)n2c(SCC(=O)N(CC)C3CCCCC3)nnc2n1,-3.3,·,·,·
O=C(Nc1cccc(F)c1)NC1CCCCC1,-2.9,-14.6,88.4*,-88.4
COc1ccc(CN2C(=O)[C@@H]3C(c4ccc(F)cc4)=NO[C@@H]3C2=O)cc1,1.8,-11.6,-40.1,37.5*
Cc1ccc(-n2nnnc2SCC(N)=O)c(C)c1,-2.3,3.9,-15.5,15.1

# Bioassay records as filed in PubChem.
